# Measurements published in PubChem BioAssay (NCATS).
# Results filed as inconclusive are left out. Activity calls are given as the source filed them. The call rests on the fitted dose curve; in most records, active means well fitted inhibition curve with a large enough effect; inconclusive means small, poorly fitted or top-dose-only effect; inactive means flat fitted curve, though single readings scatter.
# Legend:
# CRL-7250 = normal cell line; assay: Cytotoxic Profiling of Annotated Libraries Using Quantitative High-Throughput Screening (AID 1296008); conditions: Five cell lines viability, CellTiter-Glo ATP luminescence, 48-72 h; max response: active compounds read low; further: nearly all actives have a fitted effect of over 60% in size
# Summary of the method: (§1)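 Compounds were pin-transferred onto cells and incubated 48 or 72 hr at 37 degree Celsius, 95% humidity. CellTiter-Glo was added, plates sat 10 min at room temperature, then ATP-coupled luminescence was imaged as the viability read-out.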
# HEK293 = assay: as above; conditions: Five cell lines viability, CellTiter-Glo ATP luminescence, 48-72 h; max response: active compounds read low
# Summary of the method: as §1
# On the % scale 0 is the no-effect control and ±100 the full control effect; potency means the concentration at half of the fitted maximal effect.
structure (smiles),measurement,setting,value
O=C1OCc2cc3cccc(O[C@@H]4O[C@H](CO)[C@@H](O)[C@H](O)[C@H]4O)c3c(O)c21,max response,CRL-7250,3.34% (inactive)
same,max response,HEK293,-24.4% (inactive)
C=C(C)C1Cc2cc(C(=O)OC3OC(CO)C(O)C(O)C3O)ccc2O1 (stereo unspecified),max response,CRL-7250,-9% (inactive)
same,max response,HEK293,-15% (inactive)
C[C@@H]1CCC2C(C)(C)[C@H](O)CC[C@]2(C)[C@@]12Cc1c(O)cc3c(c1O2)CN([C@@H](CCC(=O)O)C(=O)O)C3=O (stereo partly specified),outcome,CRL-7250,inactive
same,outcome,HEK293,inactive
O=C(Nc1nc2ccccc2n1CCc1ccccc1)c1ccccc1,max response,CRL-7250,1.35% (inactive)
same,max response,HEK293,-110% (inactive)
Cc1cc(C(=O)N2Cc3cnn(C)c3Nc3ccccc32)ccc1CNC(=O)N1CCC[C@H]1C(=S)N1CCCN(C)CC1,max response,CRL-7250,2.05% (inactive)
same,max response,HEK293,-0.106% (inactive)
CC(=O)C=C=C1C(C)(C)CC(O[C@@H]2O[C@H](CO)[C@@H](O)[C@H](O)[C@H]2O)CC1(C)O (stereo partly specified),outcome,CRL-7250,inactive
same,outcome,HEK293,inactive
COc1cc(C2c3cc4c(c(O)c3CC(CO)C2C(=O)O)OCO4)cc(OC)c1O (stereo unspecified),Potency,CRL-7250,3170 nM (active)
same,Potency,HEK293,2240 nM (active)
COC(=O)C1=CO[C@@H](O[C@@H]2O[C@H](CO)[C@@H](O)[C@H](O)[C@H]2O)C2C1C(=O)C[C@H]2C (stereo partly specified),max response,CRL-7250,-1.68% (inactive)
same,max response,HEK293,-7.74% (inactive)
